Assay results reported in PubChem BioAssay (Tox21).
The source made the active and inactive calls. Calls come from the whole dose curve; as a rule, active = well fitted cell-killing curve with a large enough effect in the repeat runs; inconclusive = weak or mixed curves, or effect the other way; inactive = flat fitted curve, though single readings scatter.

experiment: qHTS assay to identify small molecule HDAC inhibitors - cell viability counter screen (AID 1259365); conditions: HCT-116 viability, CellTiter-Glo ATP luminescence, 2 h; series mostly up to 92.4 µM; note: nearly all actives have a fitted effect of over 50% in size
Source text: U.S. Tox21 Program National Center for Advancing Translational Sciences [NCATS] NIH Chemical Genomics Center [NCGC] U.S. Environmental Protection Agency [EPA] National Institutes of Environmental Health Sciences [NIEHS] National Toxicology Program [NTP] U.S. Food and Drug Administration [FDA] Tox21 Assay Overview: Histone deacetylases (HDACs) are a group of epigenetic enzymes that regulate gene expression by histone deacetylation. HDACs are capable of introducing epigenetic modifications and such aberrations contribute to the onset and progression of several human diseases, thus making HDACs a popular therapeutic target. For identifying endogenous class I/II HDAC inhibitors a homogenous, luminogenic HDAC I/II cell based assay was used to measure the relative activity of class I and II HDACs from cells. Wild type HCT-116 cells were used to screen Tox21 compound libraries for identifying class I/II HDAC inhibitors.
Tox21 Assay Protocol Summary: HCT-116 cells were dispensed at 1,500 per well in 5uL of culture medium into white solid bottom 1536-well plates (Greiner Bio-One, Monroe, NC) using a Multidrop Combi (Thermo Scientific, Waltham, MA) dispenser. The assay plates were incubated at 37 C and 5% CO2 for an overnight, and then 23nL of compounds dissolved in DMSO and positive control were transferred using a Pintool station (Wako, San Diego, CA). The assay plates were incubated at 37C and 5% CO2 for 2hr. After compound treatment, 4uL of CellTiter-Glo reagent (Promega Corporation, Madison, WI) was added to each well of the assay plates using Flying Reagent Dispenser (FRD, Aurora Discovery, San Diego, CA) and incubated the assay plates at room temperature for 30min. The luminescence signal was quantified using a ViewLux plate reader (Perkin Elmer, Shelton, CT).
% is set by controls: 0 for no effect and ±100 for the full control effect.

Structure (SMILES) | outcome | activity change, negative = cytotoxicity
Cc1cccc(C)c1NC(=O)CC12CCCN1CCC2 | inactive | 
N[C@H](C(=O)O)[C@@H](O)c1ccc(O)c(O)c1 | inactive | 
CN(C)[C@@H]1C(=O)C(C(=O)NCN2CCCC2)=C(O)[C@@]2(O)C(=O)C3=C(O)c4c(O)cccc4[C@@](C)(O)C3C[C@@H]12 (stereo not given in full) | inactive | 
O=C(O)CNC(=O)c1ccc(CO)o1 | inactive | 
C=C[Si](OC(C)=O)(OC(C)=O)OC(C)=O | inactive | 
CC(C)NNC(=O)c1ccncc1 | inactive | 
CCN(C=O)CC | inactive | 
CCCCS(=O)(=O)N[C@@H](Cc1ccc(OCCCCC2CCNCC2)cc1)C(=O)O | inactive | 
Cc1nc(C2CCCCC2)c(-c2ccc(S(N)(=O)=O)c(F)c2)o1 | inactive | 
O=C(CO)[C@@H](O)[C@H](O)[C@H](O)CO | inactive | 
C=CC(C)(CCC=C(C)C)OC(=O)CC (stereo not given) | inactive | 
CC(C)C(=O)OC(=O)C(C)C | inactive | 
C1CCC2=NCCCN2CC1 | inactive | 
Cc1ncc([C@@H](CCCCCCc2ccc3c(n2)NCCC3)CC(=O)O)cn1 | inactive | 
CC12CCC(C(=O)C1=O)C2(C)C (stereo not given) | inactive | 
CC(=O)N1C[C@H](O)C[C@H]1C(=O)O | inactive | 
CCCC(C)C(=O)OCC (stereo not given) | inactive | 
CC1(C)[C@@H]2CC[C@@]1(C)[C@H](O)C2 | inactive | 
c1ccc(Cc2ccccc2)cc1 | inactive | 
CCCCN(CCC(=O)OCC)C(C)=O | inactive | 

Structure (SMILES) | outcome | activity change, negative = cytotoxicity
CCC1C(=O)OCC1Cc1cncn1C (stereo not given) | inactive | 
CC(C)(C)C(=O)Oc1ccc(S(=O)(=O)Nc2ccccc2C(=O)NCC(=O)O)cc1 | inactive | 
CC(CC=O)CC(C)(C)C (stereo not given) | inactive | 
CC(N)C12CC3CC(CC(C3)C1)C2 (stereo not given) | inactive | 
CCOC(=O)c1ccccc1 | inactive | 
CC(CO)(CO)[N+](=O)[O-] | inactive | 
COC(=O)Nc1ccc(Cl)c(Cl)c1 | inactive | 
Cc1cc(C)c(N=Nc2c(O)c(S(=O)(=O)O)cc3cc(S(=O)(=O)O)ccc23)cc1C |  | -2.91% [at 8.39 µM] (inactive)
CCCC[N+](C)(CCCC)CCCC | inactive | 
CCOC(=O)OC(C)OC1=C(C(=O)Nc2ccccn2)N(C)S(=O)(=O)c2ccccc21 (stereo not given) | inactive | 
CN1CCC(=C2c3ccccc3CCc3cccnc32)CC1 | inactive | 
CCCO[Si](OCCC)(OCCC)OCCC | inactive | 
Cc1ccc(-c2ccccc2C#N)cc1 | inactive | 
CC(C)CCCO | inactive | 
C[C@@H]1CCC[C@H](C)N1 | inactive | 
FB(F)F | inactive | 
CCN1C=CN(C)C1C (stereo not given) | inactive | 
COc1cc2c(cc1OC)-c1cc3ccc(OC)c(OC)c3c[n+]1CC2 | inactive | 
O=C(O)CCSCCC(=O)O | inactive | 
CC(=O)Nc1ccc(OCC(O)CNC(C)C)cc1 (stereo not given) | inactive | 
